PubChem BioAssay (EPA / NIEHS)
Active and inactive are the calls of the source. The calls were made as follows: active = hit-call score of the fitted dose curve at least 0.9, where 1 is the maximum; inactive = score below 0.9.

Assays:
[1] = CEETOX_H295R_11DCORT: CeeTox H295R High-throughput Steroidogenesis Assay for 11-Deoxycortisol (11DCORT) (AID 2283432); conditions: actives raise or lower the signal;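 as to AC50: 11-deoxycortisol secreted into the medium measured by LC-MS/MS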
How it was run: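 H295R cells; 10 uM forskolin prestim 48 h; compound in 0.1% DMSO 48 h; media extracted with MTBE; 11-deoxycortisol by LC-MS/MS, 7-point standard curve; gain/loss vs DMSO baseline; viability by MTT in same wells.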

[2] = CEETOX_H295R_OHPREG: CeeTox H295R High-throughput Steroidogenesis Assay for OH-Pregnenolone (OHPREG) (AID 2283434); conditions: actives raise or lower the signal
How it was run: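 Hormone levels in spent medium were measured by tandem mass spectrometry following liquid-liquid extraction. Cells (H295R) had been forskolin-stimulated (10 uM, 48 h) before a 48 h chemical exposure at 0.1% DMSO, with activity fitted in both directions against DMSO.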

[3] = CEETOX_H295R_OHPROG: CeeTox H295R High-throughput Steroidogenesis Assay for OH-Progesterone (OHPROG) (AID 2283435); conditions: actives raise or lower the signal;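 as to AC50: 17alpha-hydroxyprogesterone secreted into medium measured by HPLC-MS/MS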
How it was run: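 Secreted 17alpha-hydroxyprogesterone is read by tandem MS from media of forskolin-primed H295R cells dosed with chemical for 48 h. Activity is fitted in both directions against DMSO baseline; cytotoxic concentrations are re-tested diluted.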

[4] = CEETOX_H295R_CORTIC: CeeTox H295R High-throughput Steroidogenesis Assay for Corticosterone (CORTIC) (AID 2283437); conditions: actives raise or lower the signal;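 also: corticosterone secreted into medium quantified by mass spectrometry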
How it was run: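 Corticosterone secreted into medium is measured by reverse-phase HPLC with tandem MS following liquid-liquid extraction. Cells are forskolin-stimulated (10 uM, 48 h) before 48 h test exposure; activity fitted in both directions against DMSO.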

[5] = CEETOX_H295R_CORTISOL: CeeTox H295R High-throughput Steroidogenesis Assay for Cortisol (AID 2283438); conditions: actives raise or lower the signal;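 also: cortisol secreted into medium quantified by LC-MS/MS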
How it was run: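 Human adrenocortical H295R cells (passage ≤10) received test chemicals for 48 h after forskolin priming. Secreted cortisol was measured by LC-MS/MS.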

[6] = CEETOX_H295R_ESTRADIOL: CeeTox H295R High-throughput Steroidogenesis Assay for Estradiol (AID 2283440); conditions: actives raise or lower the signal;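 also: estradiol secreted into medium quantified by LC-MS/MS after dansyl derivatisation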
How it was run: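 H295R adrenocortical cells were prestimulated with 10 uM forskolin for 48 h, then exposed to test chemical in 0.1% DMSO for 48 h. Medium estradiol was extracted with MTBE, dansyl-derivatized and quantified by HPLC-MS/MS; bidirectional fit versus DMSO.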

[7] = CEETOX_H295R_ESTRONE: CeeTox H295R High-throughput Steroidogenesis Assay for Estrone (AID 2283441); conditions: actives raise or lower the signal;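 also: estrone secreted into medium measured by LC-MS/MS after dansyl derivatization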
How it was run: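 H295R cells; 48 h forskolin (10 uM) prestimulation; 48 h compound exposure, 0.1% DMSO final. Medium estrone: MTBE extraction, dansyl derivatization, HPLC-MS/MS. Bidirectional fit vs DMSO.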

[8] = CEETOX_H295R_PROG: CeeTox H295R High-throughput Steroidogenesis Assay for Progesterone (PROG) (AID 2283442); conditions: actives raise or lower the signal;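 as to AC50: human H295R adrenal cells primed with 10 µM forskolin before dosing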
How it was run: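 H295R human adrenal cells were prestimulated with 10 uM forskolin for 48 h, then exposed to test chemical (0.1% DMSO final) for 48 h. Medium progesterone was MTBE-extracted and quantified by HPLC-MS/MS, with bidirectional fitting against DMSO.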

[9] = read-out: Cyclin D2 (CCND2), CCND2 (gene 894); experiment: LTEA_HepaRG_CCND2: Life Technologies and Expression Analysis (LTEA) Assay for Cyclin D2 (CCND2) using HepaRG (AID 2283449); conditions: mRNA level, 48 h; actives raise or lower the signal
How it was run: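 Read-out is CCND2 mRNA level measured by qRT-PCR in human HepaRG liver cells and normalised to three housekeeping genes. Chemicals were applied for 48 h at up to 100 uM, with gain or loss fitted relative to 0.5% DMSO.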

[10] = read-out: Cyclin D1 (CCND1), CCND1 (gene 595); experiment: LTEA_HepaRG_CCND1: Life Technologies and Expression Analysis (LTEA) Assay for Cyclin D1 (CCND1) using HepaRG (AID 2283451); conditions: mRNA level, 48 h; actives raise or lower the signal;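 as to AC50: TaqMan qRT-PCR transcript level normalised to ACTB GAPDH and POLR2A housekeeping genes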
How it was run: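 Differentiated human HepaRG cells in serum-free induction medium were exposed 48 h to eight half-log concentrations up to 100 uM in 0.5% DMSO; mRNA quantified by TaqMan qRT-PCR, normalized to ACTB, GAPDH, POLR2A, fitted bidirectionally versus DMSO.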

[11] = read-out: catalase (CAT), CAT (gene 847); experiment: LTEA_HepaRG_CAT: Life Technologies and Expression Analysis (LTEA) Assay for catalase (CAT) using HepaRG (AID 2283452); conditions: mRNA level, 48 h; actives raise or lower the signal;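 as to AC50: TaqMan qRT-PCR signal normalized to ACTB GAPDH and POLR2A housekeeping genes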
How it was run: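 Expression of CAT was quantified by TaqMan qRT-PCR with ACTB/GAPDH/POLR2A normalization after 48 h chemical exposure of HepaRG. Eight-point half-log series, top 100 uM, in 0.5% DMSO; gain or loss fitted against vehicle.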

[12] = read-out: flavin-containing dimethylaniline monooxygenases 3 (FMO3), FMO3 (gene 2328); experiment: LTEA_HepaRG_FMO3: Life Technologies and Expression Analysis (LTEA) Assay for flavin-containing dimethylaniline monooxygenases 3 (FMO3) using HepaRG (AID 2283453); conditions: mRNA level, 48 h; actives raise or lower the signal;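 as to AC50: FMO3 transcript by TaqMan qRT-PCR normalized to ACTB GAPDH and POLR2A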
How it was run: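 HepaRG, 48 h exposure, 8-pt half-log series from 100 uM, 0.5% DMSO vehicle, duplicates; FMO3 transcript by Fluidigm TaqMan qRT-PCR, housekeeping-normalized; gain/loss fit vs DMSO.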

[13] = read-out: Cytochrome P450 (CYP1A1), CYP1A1 (gene 1543); experiment: LTEA_HepaRG_CYP1A1: Life Technologies and Expression Analysis (LTEA) Assay for Cytochrome P450 (CYP1A1) using HepaRG (AID 2283454); conditions: mRNA level, 48 h; actives raise or lower the signal
How it was run: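 Differentiated HepaRG cells in serum-free induction medium were exposed in duplicate for 48 h to eight half-log concentrations up to 100 uM in 0.5% DMSO. CYP1A1 mRNA was quantified by TaqMan qRT-PCR, normalized to ACTB, GAPDH and POLR2A.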

[14] = read-out: CFLAR gene, CFLAR (gene 8837); experiment: LTEA_HepaRG_CFLAR: Life Technologies and Expression Analysis (LTEA) Assay for CFLAR gene using HepaRG (AID 2283455); conditions: mRNA level, 48 h; actives raise or lower the signal
How it was run: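 HepaRG, 48 h exposure, 8-pt conc-response (100 uM top, half-log), 0.5% DMSO vehicle, duplicates. CFLAR expression by qRT-PCR; ACTB/GAPDH/POLR2A normalization; gain or loss fit vs DMSO baseline.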

[15] = read-out: Forkhead box O1 (FOXO1), FOXO1 (gene 2308); experiment: LTEA_HepaRG_FOXO1: Life Technologies and Expression Analysis (LTEA) Assay for Forkhead box O1 (FOXO1) using HepaRG (AID 2283456); conditions: mRNA level, 48 h; actives raise or lower the signal
How it was run: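 Readout is FOXO1 transcript level by multiplexed qRT-PCR against three housekeeping genes, curve-fitted in both directions relative to 0.5% DMSO vehicle. Human HepaRG cultures received chemicals for 48 h, up to 100 uM in half-log steps.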

[16] = read-out: Tumor necrosis factor receptor superfamily member 6 (Homo sapiens) (UniProt P25445); experiment: LTEA_HepaRG_FAS: Life Technologies and Expression Analysis (LTEA) Assay for Fas cell surface death receptor (FAS) using HepaRG (AID 2283447); conditions: mRNA level, 48 h; actives raise or lower the signal
How it was run: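 FAS transcript level was measured by TaqMan qRT-PCR against three housekeeping genes after 48 h chemical exposure. Cells were HepaRG, 0.5% DMSO vehicle, with a top concentration of 100 uM and half-log dilutions over eight points, in duplicate.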

[17] = read-out: Fatty acid synthase (Homo sapiens) (UniProt P49327); experiment: LTEA_HepaRG_FASN: Life Technologies and Expression Analysis (LTEA) Assay for Fatty Acid Synthase (FASN) using HepaRG (AID 2283448); conditions: mRNA level, 48 h; actives raise or lower the signal
How it was run: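 Transcript-level assay: HepaRG liver cells are treated for 48 h across an eight-point range topping at 100 uM, and FASN mRNA, normalized to three housekeeping genes, is compared with DMSO controls in both directions.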

[18] = read-out: Cyclin Dependent Kinase Inhibitor 1A (CDKN1A), CDKN1A (gene 1026); experiment: LTEA_HepaRG_CDKN1A: Life Technologies and Expression Analysis (LTEA) Assay for Cyclin Dependent Kinase Inhibitor 1A (CDKN1A) using HepaRG (AID 2283450); conditions: mRNA level, 48 h; actives raise or lower the signal
How it was run: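 Differentiated human HepaRG cells, pre-cultured 48 h, were exposed in duplicate for 48 h in serum-free induction medium to eight half-log concentrations up to 100 uM (0.5% DMSO). CDKN1A mRNA was measured by qRT-PCR, normalized to ACTB/GAPDH/POLR2A, bidirectionally fitted versus DMSO.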

[19] = CEETOX_H295R_ANDR: CeeTox H295R High-throughput Steroidogenesis Assay for Androstenedione (ANDR) (AID 2283436); conditions: actives raise or lower the signal
How it was run: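 Read-out is androstenedione secreted into medium, measured by tandem mass spectrometry after liquid-liquid extraction. Cells were H295R, dosed for 48 h per modified OECD 456; activity fitted in both directions relative to DMSO.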

[20] = CEETOX_H295R_TESTO: CeeTox H295R High-throughput Steroidogenesis Assay for Testosterone (TESTO) (AID 2283457); conditions: actives raise or lower the signal
How it was run: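 H295R human adrenal cells in DMEM/F12 with ITS+ and Nu-Serum, exposed to chemicals for 48 h. Testosterone in medium measured by MTBE extraction, reverse-phase HPLC-MS/MS; bidirectional fit versus DMSO baseline. MTT viability checked in same wells.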

Measured: AC50

Sequence of Fatty acid synthase (Homo sapiens) (P49327 whole entry, looked up): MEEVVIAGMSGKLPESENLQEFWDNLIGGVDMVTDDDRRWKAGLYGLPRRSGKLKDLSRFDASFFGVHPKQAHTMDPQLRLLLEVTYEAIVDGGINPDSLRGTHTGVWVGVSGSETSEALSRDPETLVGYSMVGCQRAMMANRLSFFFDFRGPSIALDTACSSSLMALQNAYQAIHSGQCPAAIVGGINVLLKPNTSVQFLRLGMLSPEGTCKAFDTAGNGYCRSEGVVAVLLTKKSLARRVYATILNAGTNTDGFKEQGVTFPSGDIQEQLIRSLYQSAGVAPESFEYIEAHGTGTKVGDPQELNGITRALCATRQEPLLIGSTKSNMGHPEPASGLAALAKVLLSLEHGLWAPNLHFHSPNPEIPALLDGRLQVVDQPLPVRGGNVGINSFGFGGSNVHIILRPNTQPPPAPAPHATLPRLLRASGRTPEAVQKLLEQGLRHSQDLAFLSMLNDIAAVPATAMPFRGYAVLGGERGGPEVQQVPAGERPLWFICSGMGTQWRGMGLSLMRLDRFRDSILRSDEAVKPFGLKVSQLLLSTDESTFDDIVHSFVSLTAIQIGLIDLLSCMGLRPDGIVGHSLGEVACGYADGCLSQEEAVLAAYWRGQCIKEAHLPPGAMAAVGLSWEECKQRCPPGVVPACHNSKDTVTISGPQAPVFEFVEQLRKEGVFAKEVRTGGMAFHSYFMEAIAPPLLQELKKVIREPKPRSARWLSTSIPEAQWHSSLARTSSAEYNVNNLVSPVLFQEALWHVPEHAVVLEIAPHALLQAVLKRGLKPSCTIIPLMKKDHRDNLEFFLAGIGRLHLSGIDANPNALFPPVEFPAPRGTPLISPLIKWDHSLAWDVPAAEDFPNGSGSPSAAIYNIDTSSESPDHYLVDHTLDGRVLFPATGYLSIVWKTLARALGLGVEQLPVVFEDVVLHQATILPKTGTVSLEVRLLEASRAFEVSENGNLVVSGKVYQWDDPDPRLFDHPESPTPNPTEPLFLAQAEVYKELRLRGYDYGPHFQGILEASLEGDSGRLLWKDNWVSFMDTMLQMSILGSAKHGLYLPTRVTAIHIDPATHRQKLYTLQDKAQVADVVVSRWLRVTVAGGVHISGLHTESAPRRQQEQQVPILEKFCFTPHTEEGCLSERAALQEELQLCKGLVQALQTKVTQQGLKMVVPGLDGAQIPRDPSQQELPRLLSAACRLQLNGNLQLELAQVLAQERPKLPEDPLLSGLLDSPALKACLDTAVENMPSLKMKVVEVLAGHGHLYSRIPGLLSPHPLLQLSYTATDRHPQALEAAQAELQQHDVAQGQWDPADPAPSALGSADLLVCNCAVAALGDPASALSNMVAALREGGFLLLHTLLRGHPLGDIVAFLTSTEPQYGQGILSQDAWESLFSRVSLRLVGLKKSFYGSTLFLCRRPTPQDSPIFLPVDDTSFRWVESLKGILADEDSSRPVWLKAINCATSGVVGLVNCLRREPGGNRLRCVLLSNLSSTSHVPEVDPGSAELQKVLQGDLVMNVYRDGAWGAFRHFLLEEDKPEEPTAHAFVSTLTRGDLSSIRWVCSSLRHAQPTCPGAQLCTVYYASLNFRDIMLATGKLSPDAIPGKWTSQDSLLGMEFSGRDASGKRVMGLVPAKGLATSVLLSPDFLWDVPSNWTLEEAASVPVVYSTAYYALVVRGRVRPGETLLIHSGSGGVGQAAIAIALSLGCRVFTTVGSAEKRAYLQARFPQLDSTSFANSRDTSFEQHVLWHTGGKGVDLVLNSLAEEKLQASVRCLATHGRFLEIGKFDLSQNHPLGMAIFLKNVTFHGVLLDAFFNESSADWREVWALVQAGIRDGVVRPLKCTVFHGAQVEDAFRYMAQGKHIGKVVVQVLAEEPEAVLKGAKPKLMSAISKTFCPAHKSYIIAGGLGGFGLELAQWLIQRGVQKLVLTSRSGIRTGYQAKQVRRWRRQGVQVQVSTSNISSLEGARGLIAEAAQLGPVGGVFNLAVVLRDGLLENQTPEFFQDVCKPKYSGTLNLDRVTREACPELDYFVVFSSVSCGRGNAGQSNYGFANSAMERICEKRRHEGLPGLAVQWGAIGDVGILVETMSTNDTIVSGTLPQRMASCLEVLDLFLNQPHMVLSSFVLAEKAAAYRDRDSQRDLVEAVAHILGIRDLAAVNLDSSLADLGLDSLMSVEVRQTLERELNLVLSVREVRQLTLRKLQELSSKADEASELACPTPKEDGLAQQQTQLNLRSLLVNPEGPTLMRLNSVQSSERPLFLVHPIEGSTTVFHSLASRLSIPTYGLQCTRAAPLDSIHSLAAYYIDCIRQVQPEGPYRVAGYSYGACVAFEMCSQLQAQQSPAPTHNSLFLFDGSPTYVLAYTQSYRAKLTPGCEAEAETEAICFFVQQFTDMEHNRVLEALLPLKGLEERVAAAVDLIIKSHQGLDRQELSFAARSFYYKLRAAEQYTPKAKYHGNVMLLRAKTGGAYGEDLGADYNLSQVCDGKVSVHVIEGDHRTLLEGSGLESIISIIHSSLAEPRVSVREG

C[C@@H]1C[C@H]2[C@@H]3CCC4=CC(=O)C=C[C@]4(C)[C@@]3(F)[C@@H](O)C[C@]2(C)[C@@]1(O)C(=O)COP(=O)(O)O
not listed: [16] | [17] | [18] | [19] | [20]
inactive: all other assays above

CCCCCCCCOC(=O)CCCCCCCCC(=O)OCCCCCCCC
inactive: [16] | [17] | [10] | [11] | [12] | [14] | [15]
active: [13] 30.3 µM

CCCCCCC(=O)O
inactive: [16] | [17] | [9] | [10] | [11] | [12] | [14] | [15]
active: [13] 59.9 µM

CCCCC(CC)COC(=O)CCCCC(=O)OCc1ccccc1 (centres undefined)
inactive: [16] | [9] | [18] | [10] | [11] | [12] | [14] | [15]
active: [13] 50 µM

Nc1cccc2c(N)cccc12
active: [1] 5 µM | [3] 1.78 µM | [5] 5 µM | [8] 2.44 µM | [17] 18.3 µM | [13] 9 µM
not listed: [9] | [16]
inactive: all other assays above

Cc1oc(-c2ccccc2)nc1CCOc1ccc(C[C@H](Nc2ccccc2C(=O)c2ccccc2)C(=O)O)cc1
inactive: [9] | [18] | [15]
active: [16] 92.4 µM | [10] 23.6 µM | [11] 29.4 µM | [12] 26.4 µM | [13] 11.4 µM | [14] 30 µM

CC1=C(/C=C/C(C)=C/C=C/C(C)=C/C(=O)O)C(C)(C)CCC1
active: [8] 8.11 µM | [11] 9.37 µM | [12] 0.446 µM | [13] 35.9 µM | [14] 5.84 µM
inactive: [1] | [3] | [5] | [9] | [10] | [15]
